# Test results taken from PubChem BioAssay AID1259398 (Fisher Drug Discovery Resource Center, 2018).
# Values joined by “and” are separate entries in the source; they are usually repeats but may differ in a detail not shown here. Identical values can stand only once. The whole screen tested about 290,000 compounds, of which about 230 (0.079%) were called active. The list comes from a sample in which actives are over-represented; it also holds similar structures and randomly drawn compounds. Values without a mark were called inactive. Rule as the data show it: active = inhibition above about 40%; inactive = the rest.
# Biological target: Cyclic GMP-AMP synthase (Homo sapiens) (UniProt Q8N884)
# Sequence (Q8N884 whole entry, looked up): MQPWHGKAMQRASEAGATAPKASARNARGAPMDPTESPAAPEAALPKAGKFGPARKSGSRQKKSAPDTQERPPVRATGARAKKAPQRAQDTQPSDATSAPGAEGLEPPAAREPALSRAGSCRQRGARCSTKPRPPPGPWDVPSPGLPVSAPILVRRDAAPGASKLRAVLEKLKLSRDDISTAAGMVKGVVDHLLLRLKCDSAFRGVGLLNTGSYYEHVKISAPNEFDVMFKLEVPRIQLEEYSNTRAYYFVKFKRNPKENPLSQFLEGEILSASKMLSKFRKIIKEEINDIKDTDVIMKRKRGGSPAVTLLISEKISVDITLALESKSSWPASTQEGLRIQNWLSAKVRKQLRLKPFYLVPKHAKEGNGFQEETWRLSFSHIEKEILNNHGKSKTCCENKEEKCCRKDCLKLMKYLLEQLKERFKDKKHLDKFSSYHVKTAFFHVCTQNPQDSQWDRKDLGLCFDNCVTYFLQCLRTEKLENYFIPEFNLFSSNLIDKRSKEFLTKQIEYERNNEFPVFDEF
# Test: Primary biochemical luminescence assay for human cyclic GMP-AMP synthase inhibitors (AID 1259398);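 also: 0% = vehicle reaction and 100% = reaction without DNA for no activity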
# Settings: recombinant h-cGAS, ATP depletion, Kinase-Glo luminescence; at 12.5 µM; hits give high values
row,Structure (SMILES),inhibition
1,O=C(NC(Cc1ccccc1)C(=O)Nc1nnc(-c2cccc(Cl)c2)s1)c1cccc(C(F)(F)F)c1 (stereo unspecified),-8.87%
2,CC(=O)Nc1ccccc1N1C(=O)c2ccc(-c3nc4ccccc4c(=O)o3)cc2C1=O,0.929%
3,CC(C)n1nccc1NC(=O)CN(C)S(=O)(=O)c1ccc(Cl)s1,-6.6%
4,CC(=O)c1cccc(N2C(=O)C3C4C=CC(C5CC45)C3C2=O)c1 (stereo unspecified),-3.94%
5,CCOc1cccc(-c2ccc(Nc3ccc(OC)cc3C)nc2)c1,-0.0439%
6,Cc1ccnc2nc(C(=O)N3CCCC3CN3CCCC3)nn12 (stereo unspecified),-10.3%
7,Cn1c(CC2CCNCC2)nnc1SCc1noc(C2CCCO2)n1 (stereo unspecified),-3.73%
8,CN1CCN(C(=O)c2cc(COc3ccc(-n4cncn4)cc3)on2)CC1c1ccccc1 (stereo unspecified),-7.12% and -3.64%
9,CCC(C)(C)NC(=O)[C@H](CC(C)C)N1CC[C@@]2(CCCN2C(=O)CCC(C)=O)C1=O,0.355%
10,O=C(O)C=Cc1ccc(Br)s1,-0.785%
11,CC(NCc1ccccc1Cn1cccn1)C(=O)NC1CCCC1 (stereo unspecified),-4.67%
12,CN1CCn2nc(C(=O)NC(c3ccccc3)c3ccco3)cc2C1 (stereo unspecified),-5.91%
13,Cc1cc(Nc2ccc3c(n2)C(=O)N(CC(=O)NCCCn2ccnc2)C3)n(C)n1,-11.5%
14,C=CCN(CC(=O)Nc1ccccc1C#N)S(=O)(=O)c1c(C)cc(C)cc1C,-5.26%
15,Cc1cc(-c2n[nH]c(=O)n2CCc2ccc(F)cc2)n(C)n1,2.4%
16,CC1CC(=O)C2C=Nc3ccccc3N=C2C1 (stereo unspecified),-2.79%
17,CN(C)c1ccc(N2CC(=O)C(c3nc(-c4cccc(Cl)c4)cs3)C2=N)cc1 (stereo unspecified),148% (active)
18,Cc1csc(C2CCN(S(=O)(=O)c3ccc(F)cc3Cl)CC2)n1,-7.52%

row,Structure (SMILES),inhibition
1,Cc1cc(C)n(CC(=O)N2CC[C@@H]3CN(S(C)(=O)=O)[C@@H]3C2)n1,66.4% (active)
2,COc1cc2c(cc1OC)C(C(C)NS(=O)(=O)c1ccccc1)N(Cc1ccccc1F)CC2 (stereo unspecified),-1.82%
3,CN1CCN(Cc2cc(F)ccc2-n2cccn2)CC1CCO (stereo unspecified),-8.61%
4,O=[N+]([O-])c1cc(S(=O)(=O)C(F)(F)F)ccc1N1CCCC1,-6.28%
5,CC(Nc1nc2c(c(=O)[nH]c(=O)n2C)n1Cc1ccccc1)c1ccccc1 (stereo unspecified),2.23%
6,O=C(c1cnc(-c2ccncc2)nc1)N1CCOC(CCCc2ccccc2)C1 (stereo unspecified),-8.45%
7,CCc1cnc2c(c1SCc1cccc(C(F)(F)F)c1)c(=O)n(C)c(=O)n2C,-9.29%
8,COC[C@@H]1CCCN1C(=O)c1ccc(-n2nc(-c3cccc(Cl)c3)cc2N)cc1,2.07%
9,Cc1ccccc1N(CCCN1C(=O)c2cccc3cccc(c23)C1=O)C(=O)c1ccc([N+](=O)[O-])cc1,-1.77%
10,CCN1C(=O)N(Cc2cccc(OC)c2)C(=O)C12CCN(Cc1cn[nH]c1-c1ccc(F)cc1)CC2,11%
11,O=C(Nc1ccc(F)cc1)c1csc(CSc2nnc(Cc3ccccc3)n2-c2cccc(Cl)c2)n1,5.96%
12,N#Cc1cccc(COc2ccc(NC(=O)NCCO)cc2Cl)c1,0.266%
13,CCc1nc2ccc(C(=O)NCCNC(C)=O)cn2c1N(CC)Cc1cccc(Br)c1,-6.29%
14,CC1CCc2c(sc(NC(=O)c3cccs3)c2C(=O)Nc2ccc(Cl)cc2)C1 (stereo unspecified),-14.3%
15,Cc1ccc(C)c(C(C)NC(=O)c2ccccc2-c2nn[nH]n2)c1 (stereo unspecified),-2.34%
16,N#CCCN(CCC#N)Cn1c(=O)oc2cc(Br)ccc21,-6.19%
17,CCn1nc(C(=O)O)c2c1CCC(N(C)CCn1ccnc1C)C2 (stereo unspecified),-7.94%
18,O=C(O)c1cc(-c2ccco2)nn1-c1ccccc1Cl,-7.88%
